From PubChem BioAssay AID1159580 (chemical genetic matrix, 2015)
“And” between values parts separate entries of the source, which are not always exact repeats. Equal entries are not always repeated. Among all 5,500 compounds or so, about 2,000 (36%) were called active. Not shown: some 18% with an inconclusive outcome. No stated cut-off is given here; in the data, active means normalized growth mostly below about 0.91 (no sharp cut-off); inconclusive means no clear call, values can overlap the other calls; inactive means mostly above about 0.92. The list shows a part of the results.

Assay: chemical genetic growth profiling, strain panel (AID 1159580);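 further: tested at 20 µM; growth read once vehicle control cultures reached saturation at 30 °C; 1 = growth at the plate median or of vehicle wells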
Settings: S. cerevisiae deletion strains, growth OD

Measured: normalized growth

COc1cccc2c1cc([N+](=O)[O-])c1c(C(=O)O)cc3c(c12)OCO3
inactive: locus YAL021C, strain ccr4, stronger effect = lower value 1.01 | locus YAL026C, strain drs2, stronger effect = lower value 1.02 | locus YAL030W, strain snc1, stronger effect = lower value 1.02 | locus YBL061C, strain skt5, stronger effect = lower value 1.02 | locus YBR009C, strain hhf1, stronger effect = lower value 1.03 | locus YBR021W, strain FUR4, stronger effect = lower value 0.991 | locus YBR023C, strain chs3, stronger effect = lower value 1.02 | locus YBR171W, strain sec66, stronger effect = lower value 1.05 | locus YBR229C, strain ROT2, stronger effect = lower value 1.01 | locus YBR231C, strain swc5, stronger effect = lower value 1.03 | locus YBR279W, strain paf1, stronger effect = lower value 1.02 | locus YCL011C, strain gbp2, stronger effect = lower value 1.03 | locus YCL016C, strain dcc1, stronger effect = lower value 1.02 | locus YCL029C, strain bik1, stronger effect = lower value 1.02 | locus YCL061C, strain MRC1, stronger effect = lower value 1.02 | locus YCL069W, strain vba3, stronger effect = lower value 1.02 | locus YCR088W, strain abp1, stronger effect = lower value 1.02 | locus YDL005C, strain med2, stronger effect = lower value 1.04 | locus YDL035C, strain GPR1, stronger effect = lower value 1.01 | locus YDL040C, strain nat1, stronger effect = lower value 1 | locus YDL074C, strain BRE1, stronger effect = lower value 1.04 | locus YDL101C, strain DUN1, stronger effect = lower value 1.03 | locus YDL134C, strain PPH21, stronger effect = lower value 1.01 | locus YDL185W, strain tfp1, stronger effect = lower value 1 | locus YDL192W, strain arf1, stronger effect = lower value 1.04 | locus YDR001C, strain nth1, stronger effect = lower value 1.02 | locus YDR069C, strain doa4, stronger effect = lower value 1.02 | locus YDR101C, strain arx1, stronger effect = lower value 1.03 | locus YDR137W, strain rgp1, stronger effect = lower value 1.03 | locus YDR150W, strain NUM1, stronger effect = lower value 1.02 | locus YDR159W, strain sac3, stronger effect = lower value 1.04 | locus YDR162C, strain NBP2, stronger effect = lower value 1.03 | locus YDR195W, strain ref2 1 | locus YDR297W, strain sur2, stronger effect = lower value 1.03 | locus YDR318W, strain mcm21, stronger effect = lower value 1.02 | locus YDR334W, strain swr1, stronger effect = lower value 1.02 | locus YDR335W, strain msn5, stronger effect = lower value 1.02 | locus YDR388W, stronger effect = lower value 1.02 | locus YDR392W, strain spt3, stronger effect = lower value 0.971 | locus YDR502C, strain sam2, stronger effect = lower value 1.01 | locus YEL003W, strain gim4, stronger effect = lower value 1.03 | locus YEL037C, strain rad23, stronger effect = lower value 1.02 | locus YEL061C, strain CIN8 (second series), stronger effect = lower value 1.02 | locus YEL061C, strain CIN8, stronger effect = lower value 1.01 | locus YER015W, strain faa2, stronger effect = lower value 1.02 | locus YER016W, strain bim1, stronger effect = lower value 1.02 | locus YER110C, stronger effect = lower value 1.01 | locus YER111C, strain swi4, stronger effect = lower value 1.03 | locus YER155C, strain BEM2 (second series), stronger effect = lower value 1.03 | locus YER155C, strain BEM2, stronger effect = lower value 1.01 | locus YER167W, strain BCK2, stronger effect = lower value 0.999 | locus YFR010W, strain ubp6, stronger effect = lower value 1.02 | locus YGL078C, strain dbp3, stronger effect = lower value 0.997 | locus YGL086W, strain mad1, stronger effect = lower value 1.03 | locus YGL167C, strain pmr1, stronger effect = lower value 1.04 | locus YGL173C, strain kem1, stronger effect = lower value 1.04 | locus YGL227W, strain vid30, stronger effect = lower value 1.02 | locus YGL240W, strain doc1, stronger effect = lower value 1.03 | locus YGL248W, strain PDE1, stronger effect = lower value 1.01 | locus YGL253W, strain hxk2, stronger effect = lower value 1.01 | locus YGR135W, strain pre9, stronger effect = lower value 0.994 | locus YGR229C, strain SMI1, stronger effect = lower value 1.02 | locus YGR252W, strain gcn5, stronger effect = lower value 0.906 | locus YHR013C, strain ard1, stronger effect = lower value 1.02 | locus YHR027C, strain rpn1, stronger effect = lower value 1.02 | locus YHR030C, strain SLT2, stronger effect = lower value 1.01 and 0.92 | locus YHR079C, strain IRE1 (second series), stronger effect = lower value 1.01 | locus YHR079C, strain IRE1, stronger effect = lower value 0.914 | locus YHR094C, strain hxt1, stronger effect = lower value 1.02 | locus YHR129C, strain ARP1, stronger effect = lower value 1.01 | locus YHR142W, strain chs7, stronger effect = lower value 1.01 | locus YHR200W, strain rpn10, stronger effect = lower value 1.02 | locus YIL066C, strain RNR3, stronger effect = lower value 1.02 | locus YIL073C, strain SPO22, stronger effect = lower value 1.03 | locus YIL125W, strain kgd1, stronger effect = lower value 0.995 | locus YIR030C, strain dcg1, stronger effect = lower value 1.02 | locus YJL092W, strain hpr5, stronger effect = lower value 1.02 | locus YJL095W, strain BCK1 (second series), stronger effect = lower value 1.01 | locus YJL095W, strain BCK1, stronger effect = lower value 1.04 and 0.987 | locus YJL115W, strain asf1, stronger effect = lower value 1.02 | locus YJL129C, strain trk1, stronger effect = lower value 1.03 | locus YJL134W, strain LCB3, stronger effect = lower value 1.02 | locus YJL154C, strain vps35, stronger effect = lower value 1.02 | locus YJL164C, strain tpk1, stronger effect = lower value 0.991 | locus YJL166W, strain qcr8, stronger effect = lower value 1.02 | locus YJL168C, strain set2, stronger effect = lower value 1.01 | locus YJL187C, strain SWE1 (second series), stronger effect = lower value 1.03 | locus YJL187C, strain SWE1, stronger effect = lower value 1.02 | locus YJR043C, strain POL32, stronger effect = lower value 1.01
